Drawing on PubChem BioAssay AID1053125 (Broad Institute, 2014), this text covers outcome for 34 compounds.

The structures appear in SMILES notation. Potency and affinity values are given separately. Calls of active or inactive are those of the source.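 How the source made its calls: active means viability loss whose fitted half-maximal concentration is at most twice the top valid tested dose; inconclusive means flat curve with 30 to 70% loss, or poor fit; inactive means the rest.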

A short description of this test: HepG2 cell cytotoxicity, dose response, cytotoxicity control, ATP luminescence, cherry-pick, set 6 (AID 1053125).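 Further: negative values mean loss of viability signal.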 To be noted: HepG2 viability, ATP luminescence (CellTiter-Glo), 72 h; series mostly up to 26 µM. In general terms: ATP-based viability assays read luminescence as a measure of living cells.
`CCCN1CCN(C(=O)c2ccc(CS(=O)c3ccc(Br)cc3)o2)CC1` (centres undefined): the compound was called inactive. In the case of `COc1cc(C2C3=C(CC(C)(C)CC3=O)N(C)C3=C2C(=O)CC(C)(C)C3)cc(Br)c1O` it was “inactive”; in that of `CN1CCc2c(sc(NC(=O)Cc3ccccc3)c2C#N)C1`, “inactive”; in that of `C=CCn1c(=N)c(C#N)cc2c(=O)n3ccccc3nc21`, “inactive”. Next, `O=C(NCc1nnnn1-c1ccc(Cl)cc1)C1CC(=O)N(c2ccc(F)cc2)C1` (centres undefined): “inactive”. In the case of `COCCN1C=C(C(=O)OC)C(c2ccc(Cl)cc2)C(C(=O)OC)=C1` it was “inactive”; in that of `CC1CCN(C(=O)COc2cccc3c2CCN(Cc2ccccc2)C3=O)CC1`, “inactive”; in that of `Cn1c(=N)c(S(=O)(=O)c2ccccc2)cc2c(=O)n3ccccc3nc21`, “inactive”. As to `COCCCn1c(=N)c(C(=O)NC2CCCCC2)cc2c(=O)n3ccccc3nc21`, the call was inactive. Next, `CNNC(=S)NC1CC2CC1C1C=CCC21` (centres undefined): “inactive”; `Cc1cc(CNC(=O)c2ccc3c(c2)OCO3)c2ccccc2n1`: “inactive”; `CCn1c(=NC(=O)CSC(C)=O)sc2cc(OC)ccc21`: “inactive”. In the case of `N=c1oc2cc(O)ccc2cc1C(=O)Nc1ccc(Br)cc1` it was “inactive”; in that of `CCOc1ccc(NC(=O)CN(C)C(=O)CCCNC(=O)c2ccc(Cl)cc2)cc1OCC`, “inactive”.

As to `CC(=O)c1sc(N/N=C\c2ccc(N(C)C)cc2)nc1C`, the compound was called inactive.

Regarding `CCOC(=O)C1=CN(CC2CCCO2)C=C(C(=O)OCC)C1c1ccccc1C(F)(F)F` (centres undefined), the call was inactive. Next, `CCN(CC)CCNC(=O)c1sc2nc(-c3ccccc3)cn2c1C`: “inactive”. In the case of `CN(C)C(=O)CSc1nc2ccc(C(=O)c3ccccc3)cc2[nH]1` it was “inactive”.

In the case of `CCCCn1nc(NC(=O)c2cccs2)c2cc3cc(OC)ccc3nc21`, the compound was classed as inactive. Next, `Cc1cc(-n2c(=O)c(C#N)cc3c(=O)n4cccc(C)c4nc32)no1`: “inactive”; `Cc1cc(=O)oc2cc(OC(=O)c3cncc(Br)c3)ccc12`: “inactive”; `Cn1cnc(S(=O)(=O)Nc2ccc(OC(F)(F)F)cc2)c1`: “inactive”. In the case of `CCC(=O)N1C(C(=O)NCc2ccc(OC)cc2)CSC1c1ccc(OC)cc1` (centres undefined) it was “inactive”; in that of `COc1ccc(C2C3=C(CC(C)(C)CC3=O)N(C)C3=C2C(=O)CC(C)(C)C3)cc1`, “inactive”; in that of `COc1ccc(C(=O)Oc2cc(N)n(S(=O)(=O)c3ccccc3)n2)cc1`, “inactive”. Next, `Cn1nc(-c2ccc(Cl)cc2)c2cc(C(=O)N3CCN(c4ccccc4)CC3)sc21`: “inactive”; `CCC(Sc1nc(N)c(NC(=O)c2ccc(OC)cc2)c(=O)[nH]1)C(=O)O` (centres undefined): “inactive”; `CSc1ccc(Cn2c(C)c(C(=O)NCc3cccc(Cl)c3)sc2=O)cc1`: “inactive”.

For `O=C(O)c1cccc(NC(=O)c2cn(-c3ccccc3)nc2-c2cccc(Br)c2)c1`, the call was inactive. In the case of `Cc1ccc(-c2nc3ccsc3c(=O)[nH]2)cc1`, the result was inactive. As to `C=CCN1C(=S)CC(c2ccccc2)=Nc2ccccc21`, the call was inactive. Consider `CCc1ccccc1S(=O)(=O)Cc1ccc(C(=O)N2CCN(c3ccccc3OC)CC2)o1`, for which the result was inactive. For `CN1CCc2c(sc(NC(=O)C3CCCCC3)c2C(N)=O)C1`, the compound was called inactive. In the case of `Cc1cccn2c(=O)c3cc(C(=O)NCC4CCCO4)c(=N)n(CC4CCCO4)c3nc12` (centres undefined) it was “inactive”.
